Source: PubChem BioAssay AID540345 (The Scripps Research Institute Molecular Screening Center, 2011)
Values without a mark were called inactive. No rule for the calls is given here.

Test system: Rolipram
Assay: off-target binding and CYP inhibition panel, profiling panel, selectivity assay for GPR7 antagonist project, biochemical, Ricerca HitProfilingScreen, CYP450, set 2 (AID 540345)
Conditions: Ricerca radioligand binding/CYP panel, at 10 µM, hits give high values

COc1ccc(Oc2c(Cl)cnn(C3c4ccccc4-c4ccccc43)c2=O)cc1
inhibition: 5%
